SARS PLpro yeast = blocks SARS-CoV papain-like protease in a yeast assay. S. cerevisiae expressing SARS-CoV PLpro, growth rescue. Potency, µM (series often up to 32.9 µM), for inactives: top-dose activity, positive = growth rescue, most hits filed as activators. actives 0.19% (n = 330,000). AID 485353; calls by dose curve; also: 0% is about no effect; nearly all actives have a fitted effect of over 55% in size
NS1 function inh = influenza NS1 inhibition. actives 0.4% (n = 270,000). Potency, µM (highest dose often 46.1 µM), for the others: at the top dose activity, positive = more growth. AID 2326; calls by dose curve; also: actives are rising curves; nearly all actives have a fitted effect of over 50% in size
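Compounds were scored for reversing the slow growth caused by influenza A NS1 in S. cerevisiae, measured by optical density at 600 nm. Assay medium contained 2% galactose at pH 6.0; NS1-free yeast of the same strain were the positive control.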
HCV inhibitor = inhibitors of hepatitis C virus infection; Huh7.5.1 HCVcc-Cre infection, luciferase reporter, 44 h; Potency, µM (doses to about 41.8 µM), inactives show top-dose activity change, negative = inhibition, most hits filed as inhibitors; actives 3.4% (n = 340,000); AID 651820; also: % is scaled to controls: 0 for no effect and ±100 for the full control effect
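Cells seeded at 1,000/well and cultured 4 h, then compounds added followed by HCVcc-Cre virus (~0.5 moi). After 44 h further culture, luciferase substrate was added, plates held 15 min at room temperature, and luminescence read for 15 sec.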
Pf growth 96h = P. falciparum growth inhibition at 96 hour, primary screen for plastid delayed-death inhibitors | actives 6.9% (n = 320,000) | Potency, µM (titrated, usually from 28.7 µM), without a hit: top-dose activity change, negative = inhibition, most hits filed as inhibitors | P. falciparum luciferase reporter growth, 96 h; also: % is scaled to controls: 0 for no effect and ±100 for the full control effect
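Plates of compound plus infected erythrocytes (2% hematocrit, 0.05% parasitemia final) incubate 96 hours, 37 C, 5% CO2. Detection reagent added; reduced luminescence from the parasites' luciferase reporter flags inhibition.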
AMA1-RON2 inh = disrupts binding of P. falciparum AMA1 to RON2. actives 0.2% (n = 360,000). AlphaScreen AMA1-biotinylated RON2 peptide binding. Potency, µM (series often up to 58.2 µM), for the others: at the highest dose activity change, negative = inhibition, actives largely listed as inhibitors;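 also: 0% = vehicle wells and -100% = peptide control; nearly all actives have a fitted effect of over 45% in size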
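AMA1 (3D7) with his tag at 25 nM final met compounds first, then biotinylated RON2 peptide at 25 nM; detection used donor plus acceptor beads, 10 µg/mL apiece, read by AlphaScreen after 30 min at room temperature.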
Pf growth 48h = P. falciparum growth inhibition at 48 hours (one generation) | P. falciparum luciferase growth in erythrocytes, 48 h | Potency, µM (titrated, usually from 28.7 µM), without a hit: top-dose activity change, negative = inhibition, hits mostly inhibitors | actives 5.9% (n = 310,000); also: % is scaled to controls: 0 for no effect and ±100 for the full control effect
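Growth was read as firefly luciferase luminescence after a 48 h, 37 C, 5% CO2 exposure of compounds to reporter-bearing P. falciparum cultures (0.1% parasitemia, 2% hematocrit final) in Albumax-supplemented RPMI 1640.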
HCV confirm = confirmation of hepatitis C virus inhibitors; actives 78% (n = 640); Potency, µM (highest dose often 41.8 µM), without a hit: top-dose activity, negative = inhibition, actives largely listed as inhibitors; shares compounds with HCV inhibitor; AID 720575; HCVcc-Cre infectious virus cell assay, luciferase, inhibition; also: nearly all actives have a fitted effect of over 80% in size
HCV cytotox = counter-screen for HCV inhibitors: host cell cytotoxicity | shares compounds with HCV inhibitor | HCV host cell line cytotoxicity counterscreen | Potency, µM (doses to about 41.8 µM), without a hit: at the highest dose activity change, negative = cytotoxicity, usual class: inhibitors | actives 22% (n = 640);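 also: 44 h compound exposure; % is scaled to controls: 0 for no effect and ±100 for the full control effect; nearly all actives have a fitted effect of over 55% in size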
* hit, by the source's call; [ ] = remark or other dose. Only some compounds are listed: those with a hit (about 12% of all), similar ones and a draw of the others. Unless noted, calls follow the shape of the dose curve; as a rule, active = well fitted curve in the direction sought with a large enough effect; inconclusive = small, poorly fitted or top-dose-only effect, or another doubt; inactive = no such curve, though single readings can be large; an effect the other way counts as inactive or inconclusive. Potency is read from the fitted curve at half-maximal effect.

How did COc1ccc(C)cc1NS(=O)(=O)c1ccc2c(c1)N(C)CCO2 do in these assays?
SARS PLpro yeast: -4.5%; NS1 function inh: -12.6%; HCV inhibitor: inconclusive; Pf growth 96h: 22.3%; AMA1-RON2 inh: -5.3%; Pf growth 48h: -15.6%

How did N#C/C(=C\Nc1ccc2cn[nH]c2c1)c1nc(-c2ccccc2)cs1 do in these assays?
SARS PLpro yeast: 1.4%; HCV inhibitor: 0.891µM*; Pf growth 96h: inconclusive; AMA1-RON2 inh: -5.2%; Pf growth 48h: inconclusive; HCV confirm: 3.15µM*; HCV cytotox: -54.2%

How did O=C(COC(=O)CNS(=O)(=O)/C=C/c1ccccc1)Nc1cc(S(=O)(=O)N2CCCCC2)ccc1Cl do in these assays?
SARS PLpro yeast: 0.3%; NS1 function inh: 10.0%; HCV inhibitor: 19.6%; Pf growth 96h: -18.8%; AMA1-RON2 inh: 12.1%; Pf growth 48h: -5.8%

How did O=C(NCCS(=O)(=O)N1CCCCCC1)c1ccc(F)cc1 do in these assays?
SARS PLpro yeast: 2.4%; HCV inhibitor: 13.7%; Pf growth 96h: 11.5%; AMA1-RON2 inh: 4.5%; Pf growth 48h: -6.8%

How did CCOc1ccc(S(=O)(=O)NCc2ccncc2)cc1 do in these assays?
SARS PLpro yeast: -12.5%; NS1 function inh: 8.6%; HCV inhibitor: inconclusive; Pf growth 96h: -11.9%; AMA1-RON2 inh: 12.4%; HCV confirm: 0.281µM*; HCV cytotox: 0.25µM*

How did CN(C)S(=O)(=O)c1ccc(Cl)c(C(=O)OCC(=O)c2ccco2)c1 do in these assays?
SARS PLpro yeast: 7.7%; HCV inhibitor: 6.6%; AMA1-RON2 inh: 10.3%

Results for C#CCOCCOCCOCCNc1nc(N2CCN(C(=O)[C@H]([C@@H](C)CC)n3cc(CCCN=C(N)N)nn3)CC2)nc(N2CCN(C(=O)[C@H](CCCCN)n3cc(CCC(=O)O)nn3)CC2)n1 ?
SARS PLpro yeast: 7.9%; NS1 function inh: 6.1%; HCV inhibitor: 15.1%; Pf growth 96h: -0.3%; AMA1-RON2 inh: 0.0%; Pf growth 48h: 6.9%

What do the screens show for `CN1CCc2c(sc(NC(=O)c3ccc([N+](=O)[O-])o3)c2C(N)=O)C1`?
SARS PLpro yeast: 6.2%; NS1 function inh: 2.6%; HCV inhibitor: 3.98µM*; Pf growth 96h: inconclusive; AMA1-RON2 inh: 4.2%; Pf growth 48h: inconclusive; HCV confirm: 14.1µM*; HCV cytotox: inconclusive

How did c1ccc2c(c1)CCN(c1ncnc3c1[nH]c1ccccc13)C2 do in these assays?
SARS PLpro yeast: -14.8%; NS1 function inh: 0.0%; HCV inhibitor: 2.51µM*; Pf growth 96h: 7.38µM*; AMA1-RON2 inh: -21.4%; Pf growth 48h: 5.22µM*; HCV confirm: 2.8µM*; HCV cytotox: 6.28µM*

How did COc1ccc(OC)c(NC(=O)/C=C/c2ccc(S(=O)(=O)N3CCOCC3)cc2)c1 do in these assays?
SARS PLpro yeast: 0.3%; HCV inhibitor: inconclusive; Pf growth 96h: 2.94µM*; AMA1-RON2 inh: -2.7%; Pf growth 48h: 11.7µM*; HCV confirm: 11.2µM*; HCV cytotox: inconclusive

How did Cc1cc(=O)n2c3ccccc3n(CC(O)CN3CCCC3)c2c1C#N (stereo unspecified) do in these assays?
SARS PLpro yeast: 2.5%; NS1 function inh: 16.1%; HCV inhibitor: 2µM*; Pf growth 96h: inconclusive; AMA1-RON2 inh: -3.9%; Pf growth 48h: inconclusive; HCV confirm: 12.5µM*; HCV cytotox: -21.7%

What do the screens show for `C[n+]1cccc(O)c1SCc1ccccc1`?
SARS PLpro yeast: 0.9%; HCV inhibitor: -0.9%; Pf growth 96h: 47.5%; AMA1-RON2 inh: 133.6%; Pf growth 48h: inconclusive

Results for Fc1ccc(-n2ncc3c(SCc4cccnc4)ncnc32)cc1 ?
SARS PLpro yeast: 0.4%; NS1 function inh: 1.3%; HCV inhibitor: inconclusive; Pf growth 96h: 28.9%; AMA1-RON2 inh: 39.6%; Pf growth 48h: -21.8%

How did Cc1ccc(S(=O)(=O)N(C)C)cc1-n1c(SCC(=O)Nc2ccc(F)cc2Cl)nc2ccccc2c1=O do in these assays?
SARS PLpro yeast: 18.6%; NS1 function inh: inconclusive; HCV inhibitor: 1.26µM*; Pf growth 96h: inconclusive; AMA1-RON2 inh: 11.5%[11.6 µM]; Pf growth 48h: 13.1µM*; HCV confirm: 14.1µM*; HCV cytotox: 38.2%

What do the screens show for `Cc1ccc(C(=O)c2c3ccc([N+](=O)[O-])cc3[n+]([O-])n2CCCN)cc1`?
SARS PLpro yeast: -3.4%; HCV inhibitor: 7.94µM*; Pf growth 96h: inconclusive; AMA1-RON2 inh: 9.0%; Pf growth 48h: -93.8%; HCV confirm: 7.05µM*; HCV cytotox: 50.5%

How did Cn1c(CN2CCCCC2)nc2cc(NC(=O)c3ccccc3Cl)ccc21 do in these assays?
SARS PLpro yeast: -0.8%; NS1 function inh: 5.3%; HCV inhibitor: inconclusive; Pf growth 96h: -11.3%; AMA1-RON2 inh: 17.0%; Pf growth 48h: inconclusive

What do the screens show for `C[C@H]1CN(S(=O)C(C)(C)C)[C@H](CCO)/C1=C\CCO` (stereo partly specified)?
HCV inhibitor: -19.0%; AMA1-RON2 inh: -0.8%

What do the screens show for `COc1ccc2ccc3ccc(OC)c(OC(C)=O)c3c2c1`?
HCV inhibitor: inconclusive; AMA1-RON2 inh: 12.5%; HCV confirm: 25µM*; HCV cytotox: -13.0%

What do the screens show for `O=C1c2cccc(O)c2C(=O)c2c(O)cc(CO)cc21`?
HCV inhibitor: 3.3%; AMA1-RON2 inh: -25.3%

How did CCn1nc(C)c(CNC(=O)c2ccc(OC3CCN(Cc4ccccn4)CC3)cc2)c1C do in these assays?
SARS PLpro yeast: -6.4%; NS1 function inh: -6.0%; HCV inhibitor: 1µM*; Pf growth 96h: 48.5%; AMA1-RON2 inh: 26.3%; Pf growth 48h: -7.4%; HCV confirm: 0.56µM*; HCV cytotox: 1.12µM*

How did CC(C)(C)OC(=O)COc1ccc(/C=N/NC(=O)CN2CCCCC2)cc1 do in these assays?
SARS PLpro yeast: 2.0%; NS1 function inh: -0.4%; HCV inhibitor: 4.1%; Pf growth 96h: 56.6%; AMA1-RON2 inh: 19.1%; Pf growth 48h: 135.5%

How did CCOC(=O)C1(CCc2ccccc2)CCN(Cc2csc(C(C)=O)c2)CC1 do in these assays?
SARS PLpro yeast: -1.0%; NS1 function inh: 2.2%; HCV inhibitor: 6.31µM*; Pf growth 96h: inconclusive; AMA1-RON2 inh: -22.6%; Pf growth 48h: inconclusive; HCV confirm: 14.1µM*; HCV cytotox: inconclusive

How did CN1C(=O)NC(c2ccc(Cl)cc2)C2=C1CC(C)(C)CC2=O (stereo unspecified) do in these assays?
SARS PLpro yeast: 0.4%; NS1 function inh: 1.6%; HCV inhibitor: 16.5%; Pf growth 96h: inconclusive; AMA1-RON2 inh: 2.6%; Pf growth 48h: 2.8%[0.00184 µM]

Assay outcomes as filed in PubChem BioAssay.
